Holding throughout (assay): PBM binding z-score (relative to random genomic background probes); higher = stronger binding; sequences stand for … in GC…GCGATTGACAGCGTAGAATGAAGG
Assay [1] concerns RARb homodimer (NR concentration 270 nM). Put shortly: (§1)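 On custom Agilent 4×180K arrays, double-stranded probes with 34-nt variable regions carried direct-repeat seeds, single-nucleotide variants, half-site ablations or random human genomic background. Ligand-free nuclear receptor dimers were applied for 1 h, and binding was read with antibodies against each partner (one per run). Binding z-scores come from regression-normalized fluorescence, with the random background probes as reference.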

Assay [2] relates to RARg:RXRa (NR concentration 270 nM, RXRa partner concentration 90 nM). In a few lines: as §1
Assay [3] has as its system RARg homodimer (NR concentration 270 nM). Put shortly:
as §1

In assay [4] the test system is RXRa DBDmut IVT, anti-RXR (DBD mutation: RXRa K156A/R161A, NR concentration 90 nM). In a few lines: as §1
The test system of assay [5] is RXRa homodimer (NR concentration 180 nM). In a few lines:
as §1

Assay [6] has as its system THRa:RXRa (NR concentration 90 nM, RXRa partner concentration 90 nM). In a few lines:
as §1

In assay [7] the test system is THRa homodimer (NR concentration 90 nM). Put shortly: as §1
The subject of assay [8] is VDR homodimer (NR concentration 270 nM). Put shortly: as §1

Consider GCTAGTTGGTCAGTGAAAGGTCACACACCGGTCG, for which the PBM binding z-score in assay [1] was determined as 4.96; in assay [2], 5.66; in assay [3], 4.94; in assay [4], 0.305; in assay [5], 5.62; in assay [6], 3.42. Also, the PBM binding z-score was determined as 1.71 in assay [7] and 1.73 in assay [8].

TCATATAGGTAAATGCTAGGTGAAATTCCGATCT: the PBM binding z-score in assay [1] is 0.107; in assay [2], 0.506; in assay [3], 0.4; in assay [4], 1.46; in assay [5], 0.811; in assay [6], 1.29. The results for the PBM binding z-score in assay [7] and in assay [8] were 0.404 and -0.0885, respectively.

CCTCCAAGGTCAGAGAGGTCAGTGAATGCCGAGT: the PBM binding z-score is 5.51 in assay [1]; 6.2 in assay [2]; 6.87 in assay [3]; 3.18 in assay [4]; 5.37 in assay [5]; 4.36 in assay [6]. Further, the figures for the PBM binding z-score in assay [7] and in assay [8] were 2.59 and 4.62, respectively.

Take AGTCAAAGTTCCGGACGAGGTAACGTAAAGCACG: the PBM binding z-score is 0.173 in assay [1]; 0.181 in assay [2]; 0.277 in assay [3]; -0.303 in assay [4]; 0.201 in assay [5]; 1.62 in assay [6]. Besides, the PBM binding z-score is 0.886 in assay [7] and -0.0573 in assay [8].

With TAGCCTAGGTCAGGGGCCAGTATACCACGCGAAC, the PBM binding z-score in assay [1] is 2.47; in assay [2] it was 3.16; in assay [3], 3.82; in assay [4], -0.891; in assay [5], 2.16; in assay [6], 1.91. Moreover, the PBM binding z-score is 0.583 in assay [7] and -0.245 in assay [8].

On to TAGCCTAGGTCAGTCAGGGGCCAGTATAGAAAGC, for which the PBM binding z-score in assay [1] was 2.81; in assay [2] it was 4.53; in assay [3] it was 3.75; in assay [4], -0.63; in assay [5], 1.18; in assay [6] it was 1.86. Also, the PBM binding z-score in assay [7] came to 0.122; in assay [8] it was 0.0513.

For the sequence CCGACTGGGGCAAGGATACCATAACGCACAGCCA, the PBM binding z-score in assay [1] was 0.07; in assay [2], 0.225; in assay [3], 0.802; in assay [4], -0.717; in assay [5], 0.232; in assay [6] it was -0.00683. The PBM binding z-score in assay [7] was 0.154; in assay [8], -0.376.

As for CGTCAAAGTTCAACCAAGGTAACGTAAAGCACGC, the PBM binding z-score in assay [1] stood at 4.13; in assay [2], 5.85; in assay [3], 6.21; in assay [4], 4.5; in assay [5], 4.98; in assay [6] it was 5.14. Also, the PBM binding z-score in assay [7] is 1.18; in assay [8] it was 4.3.

CGAACTAGGTCAGATCAGGACAGTGAAGGATGAT: the PBM binding z-score in assay [1] was 2.33; in assay [2], 2.68; in assay [3], 4.03; in assay [4] it was 0.645; in assay [5] it was 1.52; in assay [6], 4.73. The PBM binding z-score in assay [7] was 1.25; in assay [8], -0.038.

With ATCTCTAGGTAACAAGTTGAGTGAAAGAGAGGAC, the PBM binding z-score in assay [1] was 0.79; in assay [2], 0.858; in assay [3] it was 0.91; in assay [4], -0.013; in assay [5], 0.381; in assay [6] it was 1.41. The values for the PBM binding z-score in assay [7] and in assay [8] were 0.716 and 0.639, respectively.

As to CAAACTAGGTCACGACAGGTCAAAGTCGAATGAC, the PBM binding z-score came to 4.83 in assay [1]; 6.43 in assay [2]; 6.78 in assay [3]; 2.05 in assay [4]; 6.08 in assay [5]; 5.05 in assay [6]. The PBM binding z-score in assay [7] turned out to be 2.47; in assay [8] it was 2.23.

As for TCTTGTAGATCAAGCAGGTGAAGAAAGCCTGAGT, the PBM binding z-score in assay [1] is -0.296; in assay [2], -0.262; in assay [3] it was -0.325; in assay [4] it was 0.591; in assay [5], 0.0351; in assay [6] it was -0.0555. The PBM binding z-score in assay [7] is -0.319; in assay [8] it was -0.154.

As for CCTAGCAGGCCAGGGTCACTCGAGCATTTCGCTT, the PBM binding z-score in assay [1] was 2.57; in assay [2] it was 3.06; in assay [3], 2.18; in assay [4], 0.188; in assay [5], 3.57; in assay [6], 2.83. Moreover, the PBM binding z-score in assay [7] worked out at 0.909; in assay [8], 1.33.

In the case of TGAATGAGGTTAAACATCAGGGAACGTGGCGTCG, the PBM binding z-score in assay [1] was 0.708; in assay [2], 2.37; in assay [3] it was 1.44; in assay [4] it was 1.35; in assay [5], 3.15; in assay [6], 2.65. Also, the values for the PBM binding z-score in assay [7] and in assay [8] were 0.474 and 0.833, respectively.

Values taken from the supplement of paper PMC6555819.
